Test results taken from PubChem BioAssay (NCI).
The panel holds about 83,000 compounds, 20% with a hit somewhere; the sample as a whole holds those more often.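 Negative percent growth values reflect cell death: -40 means 40% of the cells present at the start died, and -100 means all died.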

How the values were obtained:
Experiment in all cases: NCI-60 one-dose screen, 48 h (100 = growth as untreated, 0 = no growth, -100 = all killed); active = growth percent below 10; inactive = the rest
SK-MEL-2 melanoma = settings: 10 µM
EKVX NSCLC = settings: 10 µM
SN12C renal = settings: 10 µM
UO-31 renal = settings: 10 µM
TK-10 renal = settings: 10 µM unless noted
ACHN renal = settings: 10 µM
CAKI-1 renal = settings: 10 µM
A498 renal = settings: 10 µM
CCRF-CEM leukemia = settings: 10 µM
MOLT-4 leukemia = settings: 10 µM
SR leukemia = settings: 10 µM
RPMI-8226 leukemia = settings: 10 µM
OVCAR-8 ovarian = settings: 10 µM
OVCAR-5 ovarian = settings: 10 µM
OVCAR-4 ovarian = settings: 10 µM
SK-OV-3 ovarian = settings: 10 µM
IGROV1 ovarian = settings: 10 µM
OVCAR-3 ovarian = settings: 10 µM
HS 578T breast = settings: 10 µM
NCI/ADR-RES ovarian = settings: 10 µM

Measured: growth

CCOC(=O)C(CCC(C)C)C(=O)OCC
inactive: SK-MEL-2 melanoma 97.5% | EKVX NSCLC 99.3% | SN12C renal 109% | UO-31 renal 84.7% | TK-10 renal 86.8% | ACHN renal 101% | CAKI-1 renal 100% | A498 renal 91.3% | CCRF-CEM leukemia 99.9% | MOLT-4 leukemia 83.8% | SR leukemia 79.7% | RPMI-8226 leukemia 98.8% | OVCAR-8 ovarian 95.6% | OVCAR-5 ovarian 107% | OVCAR-4 ovarian 107% | SK-OV-3 ovarian 106% | IGROV1 ovarian 102% | OVCAR-3 ovarian 109% | HS 578T breast 115% | NCI/ADR-RES ovarian 108%

NC(=S)NN=C1CCCC1
inactive: SK-MEL-2 melanoma 104% | EKVX NSCLC 65.4% | SN12C renal 94.5% | UO-31 renal 63.2% | TK-10 renal 105% | ACHN renal 107% | CAKI-1 renal 102% | A498 renal 85.6% | CCRF-CEM leukemia 42.7% | MOLT-4 leukemia 66.1% | SR leukemia 88% | RPMI-8226 leukemia 72.6% | OVCAR-8 ovarian 68.8% | OVCAR-5 ovarian 115% | OVCAR-4 ovarian 74.4% | SK-OV-3 ovarian 110% | IGROV1 ovarian 93.4% | OVCAR-3 ovarian 47.6% | HS 578T breast 95.5% | NCI/ADR-RES ovarian 42.9%

CCCCC(CC)COC(C)=O (stereo not given)
inactive: SK-MEL-2 melanoma 106% | EKVX NSCLC 101% | SN12C renal 101% | UO-31 renal 88.3% | TK-10 renal 102% | ACHN renal 106% | CAKI-1 renal 96.9% | A498 renal 86.3% | CCRF-CEM leukemia 108% | MOLT-4 leukemia 105% | SR leukemia 103% | RPMI-8226 leukemia 110% | OVCAR-8 ovarian 102% | OVCAR-5 ovarian 103% | OVCAR-4 ovarian 100% | SK-OV-3 ovarian 101% | IGROV1 ovarian 112% | OVCAR-3 ovarian 105% | HS 578T breast 106% | NCI/ADR-RES ovarian 99.2%

CCCCNC1(C#N)CCN(Cc2ccccc2)CC1
inactive: SK-MEL-2 melanoma 102% | EKVX NSCLC 95.5% | SN12C renal 104% | UO-31 renal 81.1% | TK-10 renal 105% | ACHN renal 106% | CAKI-1 renal 76.1% | A498 renal 78.5% | CCRF-CEM leukemia 102% | MOLT-4 leukemia 152% | SR leukemia 115% | RPMI-8226 leukemia 99.2% | OVCAR-8 ovarian 96.4% | OVCAR-5 ovarian 88.9% | OVCAR-4 ovarian 103% | SK-OV-3 ovarian 97.1% | IGROV1 ovarian 91.9% | OVCAR-3 ovarian 132% | HS 578T breast 101% | NCI/ADR-RES ovarian 88.3%

O=C(O)c1cccc([N+](=O)[O-])c1
inactive: SK-MEL-2 melanoma 112% | EKVX NSCLC 114% | SN12C renal 103% | UO-31 renal 89.6% | TK-10 renal 110% | ACHN renal 114% | CAKI-1 renal 100% | A498 renal 102% | CCRF-CEM leukemia 112% | MOLT-4 leukemia 101% | SR leukemia 97.4% | RPMI-8226 leukemia 120% | OVCAR-8 ovarian 103% | OVCAR-5 ovarian 120% | OVCAR-4 ovarian 105% | SK-OV-3 ovarian 113% | IGROV1 ovarian 113% | OVCAR-3 ovarian 109% | HS 578T breast 110% | NCI/ADR-RES ovarian 107%

CC12CC3CC1C(C(=O)O2)C3C(=O)O (stereo not given)
inactive: SK-MEL-2 melanoma 94.7% | EKVX NSCLC 105% | SN12C renal 105% | UO-31 renal 93.5% | TK-10 renal 94.5% | ACHN renal 105% | CAKI-1 renal 102% | A498 renal 106% | CCRF-CEM leukemia 101% | MOLT-4 leukemia 100% | SR leukemia 93.1% | RPMI-8226 leukemia 108% | OVCAR-8 ovarian 104% | OVCAR-5 ovarian 97.8% | OVCAR-4 ovarian 111% | SK-OV-3 ovarian 95.6% | IGROV1 ovarian 114% | OVCAR-3 ovarian 101% | HS 578T breast 108% | NCI/ADR-RES ovarian 97.5%

O=[N+]([O-])c1ccc(N=Nc2ccccc2)cc1
inactive: SK-MEL-2 melanoma 94.3% | EKVX NSCLC 106% | SN12C renal 94.3% | UO-31 renal 65.7% | TK-10 renal 92.2% | ACHN renal 96.2% | CAKI-1 renal 92.8% | A498 renal 89.8% | CCRF-CEM leukemia 38.7% | MOLT-4 leukemia 79.1% | SR leukemia 97.9% | RPMI-8226 leukemia 98% | OVCAR-8 ovarian 104% | OVCAR-5 ovarian 97.7% | OVCAR-4 ovarian 107% | SK-OV-3 ovarian 113% | IGROV1 ovarian 89.8% | OVCAR-3 ovarian 107% | HS 578T breast 119% | NCI/ADR-RES ovarian 94.8%

COc1cc(OC)c2ccc(=O)oc2c1
inactive: SK-MEL-2 melanoma 104% | EKVX NSCLC 95.2% | SN12C renal 97% | UO-31 renal 94.9% | TK-10 renal 101% | ACHN renal 104% | CAKI-1 renal 113% | A498 renal 101% | CCRF-CEM leukemia 106% | MOLT-4 leukemia 115% | SR leukemia 125% | RPMI-8226 leukemia 116% | OVCAR-8 ovarian 103% | OVCAR-5 ovarian 90.3% | OVCAR-4 ovarian 107% | SK-OV-3 ovarian 112% | IGROV1 ovarian 130% | OVCAR-3 ovarian 110% | HS 578T breast 97.1% | NCI/ADR-RES ovarian 105%
